The text below walks through data of PubChem BioAssay (EPA / NIEHS).

Activity calls are given as the source filed them. Rule for the calls: active = hit-call score of the fitted dose curve at least 0.9, where 1 is the maximum; inactive = score below 0.9.

The first assay in a line: ATG_EGR_CIS: Attagene CIS-FACTORIAL HepG2 Assay for human Early Growth Response 1 (EGR1) (AID 2282938). The conditions noted are these: HepG2 Attagene CIS-FACTORIAL EGR reporter mRNA; actives raise or lower the signal. The essentials: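 HepG2, transient MRTU transfection (cis promoters), 24 h compound. RNA → RT (oligo-dT) → PCR → 6-FAM labelling → HpaI cut → CE fluorescence. Bidirectional fit, DMSO baseline.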
As for `CCCCCCCCCCBr`, the call was inactive.

On to `N#CCCC(Br)(C#N)CBr` (stereo not drawn), for which the concentration at half-maximal activity (AC50) (commonly the concentration giving half of the maximal activity seen) was 45.3 µM (active).

As for `O=C(NC(=O)c1c(F)cccc1F)Nc1cc(Cl)c(Oc2ncc(C(F)(F)F)cc2Cl)c(Cl)c1`, the outcome was inactive.

For `C=C(C)[C@@H]1CC=C(C=O)CC1`, the compound was called inactive.

For the compound `Cc1cc(SCc2sc(-c3ccc(C(F)(F)F)c(F)c3)nc2C)ccc1OCC(=O)O`, the half-maximal activity concentration (AC50) is 26.3 µM (active).

With `ClCc1ccccc1CCl`, the concentration at half-maximal activity (AC50) is 29.5 µM (active).

Take `N#Cc1ccc(Cl)cc1`: the result was inactive.

`C[N+](C)(C)Cc1ccccc1`: the compound was called inactive.

Turning to `O=C1C=CC(=O)c2ccccc21`, the compound was called inactive.

For `CC(O)(CS(=O)(=O)c1ccc(F)cc1)C(=O)Nc1ccc(C#N)c(C(F)(F)F)c1` (stereo not drawn), the call was inactive.

Regarding `CCOC(=O)CC(=O)CCl`, the AC50 was 32.2 µM (active).

With `O=C(NC(=O)c1c(F)cccc1F)Nc1cc(Cl)c(OC(F)(F)C(F)C(F)(F)F)cc1Cl` (stereo not drawn), the result was inactive.

Turning to `C=CC(=O)NC(C)(C)CC(C)=O`, the call was inactive.

For the compound `CC(C)CP(=S)(S)CC(C)C`, the compound was called inactive.

As for `Cc1cc(C(F)(C(F)(F)F)C(F)(F)F)ccc1NC(=O)c1cccc(I)c1C(=O)NC(C)(C)CS(C)(=O)=O`, the outcome was inactive.

Turning to `O=S1OC[C@@H]2[C@H](CO1)[C@]1(Cl)C(Cl)=C(Cl)[C@@]2(Cl)C1(Cl)Cl` (stereo partly drawn), the compound was classed as inactive.

`CC1(C)[C@H](/C=C2\CCSC2=O)[C@@H]1C(=O)OCc1coc(Cc2ccccc2)c1`: the AC50 was 19 µM (active).

On to `CNC(=O)CSP(=O)(OC)OC`, for which the outcome was inactive.

For `c1csc(-c2ccc(-c3cccs3)s2)c1`, the AC50 was 3.02 µM (active).

On to `C1CCC(C2CCCCC2)CC1`, for which the call was inactive.

On to `NC(=O)c1ccc(N)nc1`, for which the outcome was inactive.

Consider `CC(F)(F)CC(F)(F)F`, for which the call was inactive.

In the case of `C=CC(=O)[O][Sn]([CH2]CCC)([CH2]CCC)[CH2]CCC`, the AC50 was 0.412 µM (active).

Regarding `O=S(=O)(C(Cl)(Cl)Cl)C(Cl)(Cl)Cl`, the half-maximal activity concentration (AC50) was 17.3 µM (active).

On to `COC(=O)c1cc(Oc2ccc(Cl)cc2Cl)ccc1[N+](=O)[O-]`, for which the AC50 is 27.2 µM (active).

Turning to `CC(C)(c1ccc(O)c(-c2ccccc2)c1)c1ccc(O)c(-c2ccccc2)c1`, the AC50 was 5.2 µM (active).

Turning to `Clc1cc(C(Cl)(Cl)Cl)cnc1Cl`, the concentration at half-maximal activity (AC50) is 8.77 µM (active).

As to `CCOC(=O)OC1=C(c2cc(C)ccc2C)C(=O)NC12CCC(OC)CC2` (stereo not drawn), the call was inactive.

For the compound `CCCSP(=S)(OCC)Oc1ccc(SC)cc1` (stereo not drawn), the compound was classed as inactive.

Consider `CN(C1CCCCC1)C1CCCCC1`, for which the outcome was inactive.

For `ClCCN1CCOCC1`, the outcome was inactive.

Turning to `FC(F)OCC(F)(F)C(F)(F)F`, the outcome was inactive.

`N#Cc1ccccc1N`: the outcome was inactive.

Regarding `[F][Sn]([c]1ccccc1)([c]1ccccc1)[c]1ccccc1`, the half-maximal activity concentration (AC50) was 0.336 µM (active).

`C[As+](C)(C)CC(=O)[O-]`: the compound was called inactive.

In the case of `O=C(Nc1ccc(Br)cc1)c1cc(Br)cc(Br)c1O`, the AC50 was 52.9 µM (active).

As for `O=[N+]([O-])c1ccc(Cl)c([N+](=O)[O-])c1`, the half-maximal activity concentration (AC50) is 6.18 µM (active).

Consider `CC(=Cc1ccccc1)[N+](=O)[O-]`, for which the compound was called inactive.

Turning to `CCOc1ccc(N)cc1`, the result was inactive.

The next assay can be described thus: ATG_M_19_CIS: Attagene CIS-FACTORIAL HepG2 Assay for M19 Transcription Factor (Internal Marker) (AID 2282939). The conditions noted are these: HepG2 Attagene CIS-FACTORIAL M19 internal marker reporter; actives raise or lower the signal. The method in brief: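 HepG2 cells transiently transfected with cis-regulated multiplexed reporter units, dosed 24 h. Reporter mRNA quantified by RT-PCR and capillary electrophoresis; internal background marker fitted bidirectionally versus DMSO.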
As to `CCCCCCCCCCBr`, the compound was called inactive.

Take `N#CCCC(Br)(C#N)CBr` (stereo not drawn): the call was inactive.

Regarding `O=C(NC(=O)c1c(F)cccc1F)Nc1cc(Cl)c(Oc2ncc(C(F)(F)F)cc2Cl)c(Cl)c1`, the outcome was inactive.

Consider `C=C(C)[C@@H]1CC=C(C=O)CC1`, for which the compound was classed as inactive.

Consider `Cc1cc(SCc2sc(-c3ccc(C(F)(F)F)c(F)c3)nc2C)ccc1OCC(=O)O`, for which the compound was called inactive.

`ClCc1ccccc1CCl`: the call was inactive.

With `N#Cc1ccc(Cl)cc1`, the result was inactive.

`C[N+](C)(C)Cc1ccccc1`: the compound was called inactive.

On to `O=C1C=CC(=O)c2ccccc21`, for which the outcome was inactive.

Regarding `CC(O)(CS(=O)(=O)c1ccc(F)cc1)C(=O)Nc1ccc(C#N)c(C(F)(F)F)c1` (stereo not drawn), the result was inactive.

Turning to `CCOC(=O)CC(=O)CCl`, the compound was classed as inactive.

Consider `O=C(NC(=O)c1c(F)cccc1F)Nc1cc(Cl)c(OC(F)(F)C(F)C(F)(F)F)cc1Cl` (stereo not drawn), for which the outcome was inactive.

Consider `C=CC(=O)NC(C)(C)CC(C)=O`, for which the compound was called inactive.

Consider `CC(C)CP(=S)(S)CC(C)C`, for which the call was inactive.

As for `Cc1cc(C(F)(C(F)(F)F)C(F)(F)F)ccc1NC(=O)c1cccc(I)c1C(=O)NC(C)(C)CS(C)(=O)=O`, the compound was classed as inactive.

As for `O=S1OC[C@@H]2[C@H](CO1)[C@]1(Cl)C(Cl)=C(Cl)[C@@]2(Cl)C1(Cl)Cl` (stereo partly drawn), the result was inactive.

In the case of `CC1(C)[C@H](/C=C2\CCSC2=O)[C@@H]1C(=O)OCc1coc(Cc2ccccc2)c1`, the call was inactive.

Take `CNC(=O)CSP(=O)(OC)OC`: the result was inactive.

On to `c1csc(-c2ccc(-c3cccs3)s2)c1`, for which the result was inactive.

Turning to `C1CCC(C2CCCCC2)CC1`, the compound was called inactive.

On to `NC(=O)c1ccc(N)nc1`, for which the call was inactive.

For `CC(F)(F)CC(F)(F)F`, the outcome was inactive.

With `C=CC(=O)[O][Sn]([CH2]CCC)([CH2]CCC)[CH2]CCC`, the compound was classed as inactive.

In the case of `O=S(=O)(C(Cl)(Cl)Cl)C(Cl)(Cl)Cl`, the compound was called inactive.

`COC(=O)c1cc(Oc2ccc(Cl)cc2Cl)ccc1[N+](=O)[O-]`: the result was inactive.

As for `CC(C)(c1ccc(O)c(-c2ccccc2)c1)c1ccc(O)c(-c2ccccc2)c1`, the call was inactive.

Turning to `Clc1cc(C(Cl)(Cl)Cl)cnc1Cl`, the result was inactive.

For the compound `CCOC(=O)OC1=C(c2cc(C)ccc2C)C(=O)NC12CCC(OC)CC2` (stereo not drawn), the compound was called inactive.

`CCCSP(=S)(OCC)Oc1ccc(SC)cc1` (stereo not drawn): the outcome was inactive.

Turning to `CN(C1CCCCC1)C1CCCCC1`, the result was inactive.

In the case of `ClCCN1CCOCC1`, the compound was classed as inactive.

Consider `FC(F)OCC(F)(F)C(F)(F)F`, for which the result was inactive.

`N#Cc1ccccc1N`: the call was inactive.

Turning to `[F][Sn]([c]1ccccc1)([c]1ccccc1)[c]1ccccc1`, the outcome was inactive.

Consider `C[As+](C)(C)CC(=O)[O-]`, for which the result was inactive.

On to `O=C(Nc1ccc(Br)cc1)c1cc(Br)cc(Br)c1O`, for which the outcome was inactive.

With `O=[N+]([O-])c1ccc(Cl)c([N+](=O)[O-])c1`, the compound was classed as inactive.

As for `CC(=Cc1ccccc1)[N+](=O)[O-]`, the call was inactive.

As for `CCOc1ccc(N)cc1`, the call was inactive.
